# According to ChEMBL document CHEMBL1201862, “PubChem BioAssay data set” (2004):
# Potency and affinity values are given separately.
# Experiment: M. tuberculosis growth inhibition, dose response, 7H9 media, purified and synthesized compounds, set 4 (AID 504857); call rule not given here
# Assay type: functional
smiles,measurement,value
Nc1c(C(=O)NC2CCCCC2)nsc1C(=O)OCC(=O)NC1CCCCC1,IC90,> 71.1 µM (active)
